Most compounds without a hit are left out; they make up all but 3.4% or so of the library.
GPR151 ag = activators of human GPR151; Q8TDV0; activation, % at 11.2 µM; 1% of 650,000 active; PathHunter beta-arrestin GPR151 cells, luminescence; in the data active means activation above about 4.9%;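 further: 0% = median of compound wells and 100% = cells with positive control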
FBW7 act = human FBW7 E3 ligase activation, primary screen | AlphaScreen FBW7–phospho-cyclin E peptide binding, activator screen | normalized activity (activation), % at 26.1 µM | 0.13% of 650,000 active | AID 1259310; in the data active means normalized activity above about 1.9%;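 further: purified mutant Fbw7 with reduced substrate affinity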
Target sequence (Q969H0 whole entry, looked up): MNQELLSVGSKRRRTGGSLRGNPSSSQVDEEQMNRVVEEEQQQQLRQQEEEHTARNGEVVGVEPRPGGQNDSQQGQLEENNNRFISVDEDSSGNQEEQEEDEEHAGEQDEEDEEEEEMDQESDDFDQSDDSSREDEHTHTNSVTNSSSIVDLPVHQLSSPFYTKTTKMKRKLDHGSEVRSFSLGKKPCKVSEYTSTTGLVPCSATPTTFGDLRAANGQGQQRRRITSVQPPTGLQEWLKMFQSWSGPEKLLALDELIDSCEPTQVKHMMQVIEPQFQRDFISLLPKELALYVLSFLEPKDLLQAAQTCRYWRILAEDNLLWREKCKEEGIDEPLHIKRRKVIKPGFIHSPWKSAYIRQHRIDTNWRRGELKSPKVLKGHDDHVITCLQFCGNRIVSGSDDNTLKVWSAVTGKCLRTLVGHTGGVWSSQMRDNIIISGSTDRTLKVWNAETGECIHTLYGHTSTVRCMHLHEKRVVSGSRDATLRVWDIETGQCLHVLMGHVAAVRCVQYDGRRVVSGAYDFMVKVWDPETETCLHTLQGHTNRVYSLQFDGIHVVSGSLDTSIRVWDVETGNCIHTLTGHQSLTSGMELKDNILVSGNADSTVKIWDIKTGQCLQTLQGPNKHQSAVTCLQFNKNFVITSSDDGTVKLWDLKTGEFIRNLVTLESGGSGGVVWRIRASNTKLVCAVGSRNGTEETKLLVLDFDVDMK
TEAD-YAP block = TEAD-YAP interaction inhibition | 1.4% of 640,000 active | AID 1259422 | inhibition, % at 9.12 µM | HEK-TIYL cells, TEAD-Gal4/YAP UAS-luciferase luminescence; in the data active means inhibition above about 32%;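 further: 0% = median of test compound wells and 100% = reference inhibitor wells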
MITF primary = inhibitors of human MITF; 0.91% of 650,000 active; inhibition, % at 2.6 µM; AID 1259374; AlphaScreen MITF homodimerization, bead proximity signal; O75030; in the data active means inhibition above about 50%;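 further: 0% = vehicle wells with protein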
MITF inh conf = confirmation of human MITF inhibitors; shares compounds with MITF primary; AlphaScreen MITF homodimerization, biotin/His-MITF beads; inhibition, % at 2.6 µM; 16% of 4,700 active; AID 1259372;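 active means inhibition above a cutoff derived from the DMSO control wells, cut at about 28% in these data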;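 further: 0% = MITF dimer wells with DMSO only; inhibitors lower the bead chemiluminescence by keeping MITF from dimerizing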
AS interf ctr = AlphaScreen optical interference, counter-screen | shares compounds with MITF primary | LysRS AlphaScreen counterscreen, signal interference, triplicate | inhibition, % at 2.6 µM | 7.6% of 4,700 active | AID 1259376;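 active means inhibition above a cutoff derived from the DMSO control wells, cut at about 30% in these data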
The depositor's hits bear a star.

For CC(C)CC(=O)NC(C)C(c1cccs1)N1CCOCC1 (stereo not drawn) the results were GPR151 ag -1, FBW7 act 0, TEAD-YAP block 4 and MITF primary 7.
CCOc1c(Br)ccc2c1sc1nc[nH]c(=O)c12 was read as GPR151 ag 0, FBW7 act 0, TEAD-YAP block 4 and MITF primary -1.
`COc1ccc(COCC(O)CNCCCN2CCOCC2)cc1OC` (stereo not drawn) gave GPR151 ag -1, FBW7 act 0, TEAD-YAP block 9, MITF primary 54*, MITF inh conf -7 and AS interf ctr -2.
Screening FC(F)(F)c1ccc(Nc2nc(NC3CC3)c3ncn(-c4ccccc4)c3n2)cc1 returned GPR151 ag 0, FBW7 act 0, TEAD-YAP block -8 and MITF primary 16.
Screening CCCCNCCCOc1ccc(OC)cc1 returned GPR151 ag 0, FBW7 act 0, TEAD-YAP block -5 and MITF primary -4.
For CCNc1cc(C)nc(N2CCN(C(=O)c3cccc(OC)c3)CC2)n1 the results were GPR151 ag -2, FBW7 act 0, TEAD-YAP block 7, MITF primary 59*, MITF inh conf -1 and AS interf ctr -2.
Screening COc1cc(CN2CCC(C)CC2)c([N+](=O)[O-])cc1OC returned GPR151 ag 0, FBW7 act 0, TEAD-YAP block 0 and MITF primary -6.
For COC(=O)c1ccc(CN2CCN(Cc3ccc4c(c3)OCO4)CC2)cc1 the results were GPR151 ag 0, FBW7 act 0, TEAD-YAP block 2, MITF primary 56*, MITF inh conf 5 and AS interf ctr 1.
Fc1cccc(CN2CCN(CC3CC=CCC3)CC2)c1 (stereo not drawn) was read as GPR151 ag 3, FBW7 act 0, TEAD-YAP block -4, MITF primary 83*, MITF inh conf -1 and AS interf ctr -3.
CCN1CCN(S(=O)(=O)/C=C/c2ccccc2)CC1 was read as GPR151 ag 0, FBW7 act 0, TEAD-YAP block 2, MITF primary 74*, MITF inh conf -10 and AS interf ctr -5.
C=CCc1cc(OC)ccc1OCCCN1CCN(C)CC1 was read as GPR151 ag 0, FBW7 act 0, TEAD-YAP block 4, MITF primary 82*, MITF inh conf 0 and AS interf ctr -3.
CN1C(C(=O)N2CCCCCC2)=CC(c2cccs2)=NS1(=O)=O was read as GPR151 ag 4, FBW7 act 0, TEAD-YAP block 2 and MITF primary 1.
For CCN(CC)CCN(C(=O)CN1C(=O)CCC1=O)c1nc2ccc(Cl)cc2s1 the results were GPR151 ag 0, FBW7 act 1, TEAD-YAP block -26 and MITF primary -13.
`O=C(O)CN=C1NC2(CCCC2)Cc2ccccc21` gave GPR151 ag 2, FBW7 act 0, TEAD-YAP block -5 and MITF primary 5.
`Fc1cccc(CN2CCN(C3CCCC3)CC2)c1` gave GPR151 ag 0, FBW7 act 0, TEAD-YAP block 3, MITF primary 52*, MITF inh conf -17 and AS interf ctr -8.
For CCCCC1CCC(C(=O)Oc2ccc(-c3ccccc3)cc2)CC1 (stereo not drawn) the results were GPR151 ag -1, FBW7 act 0, TEAD-YAP block 7 and MITF primary -6.
c1ccc(-c2ccc(C3=NN(c4ccccc4)C(c4ccccc4)C3)cc2)cc1 (stereo not drawn) was read as GPR151 ag 0, FBW7 act 0, TEAD-YAP block 11 and MITF primary 6.
`Cc1ccccc1Cn1cc(C=C2C(=O)N(C)C(=O)N(C)C2=O)c2ccccc21` gave GPR151 ag -1, FBW7 act 0, TEAD-YAP block 0 and MITF primary 17.
`O=C(CCc1ccccc1)NC(c1ccc2c(c1)OCO2)c1c(O)ccc2ccccc12` (stereo not drawn) gave GPR151 ag -1, FBW7 act 0, TEAD-YAP block -1 and MITF primary -3.
For CCc1ccccc1OCCN1CCN(CC)CC1 the results were GPR151 ag 1, FBW7 act 0, TEAD-YAP block -4, MITF primary 77*, MITF inh conf 12 and AS interf ctr 13.
`COc1cccc(CN2CCN(C3CCCC3)CC2)c1OC` gave GPR151 ag 0, FBW7 act 0, TEAD-YAP block 8, MITF primary 61*, MITF inh conf 4 and AS interf ctr 18.

Assay outcomes deposited in PubChem by The Scripps Research Institute Molecular Screening Center.
